The record followed here is PubChem BioAssay (Tox21).

Results filed as inconclusive are left out. Activity calls are given as the source filed them. Calls follow the shape of the dose curve; as a rule, active = well fitted cell-killing curve with a large enough effect in the repeat runs; inconclusive = weak or mixed curves, or effect the other way; inactive = no such curve, though single readings can be large or run the other way.
% is scaled to controls: 0 for no effect and ±100 for the full control effect; potency is read from the fitted curve at half-maximal effect.

A short description of the test: qHTS assay to identify small molecule antagonists of the peroxisome proliferator-activated receptor gamma (PPARg) signaling pathway - cell viability counter screen (AID 743194). Also: nearly all actives have a fitted effect of over 55% in size. The settings on record: PPARg-bla HEK293H viability, CellTiter-Glo luminescence, 17 h, co-treated with 50 nM rosiglitazone; series mostly up to 62.6 µM; activity change, negative = cytotoxicity: at the top concentration. From the text: U.S. Tox21 Program National Center for Advancing Translational Sciences [NCATS] NIH Chemical Genomics Center [NCGC] U.S. Environmental Protection Agency [EPA] National Institutes of Environmental Health Sciences [NIEHS] National Toxicology Program [NTP] U.S. Food and Drug Administration [FDA] Tox21 Assay Overview: The peroxisome proliferator-activated receptors (PPARs) are lipid-activated transcription factors of the nuclear receptor superfamily with three distinct subtypes namely PPAR alpha, PPAR delta (also called PPAR beta) and PPAR gamma (PPARg). All these subtypes heterodimerize with Retinoid X receptor (RXR) and these heterodimers regulate transcription of various genes. PPAR-gamma receptor (glitazone receptor) is involved in the regulation of glucose and lipid metabolism. To identify the compounds that activate PPAR-gamma signaling, GeneBLAzer PPAR gamma UAS-bla HEK293H cell line (Invitrogen, Carlsbad, CA, USA) containing a beta-lactamase reporter gene under the control of an Upstream Activator Sequence (UAS) was used to screen the Tox21 compound library. The cytotoxicity of the Tox21 compound library against the PPARg-bla cell line was tested in parallel by measuring the cell viability using CellTiter-Glo assay in the same wells.
Tox21 Assay Protocol Summary: PPARg-bla cells were dispensed at 3000 cells/5uL/well in 1536-well black wall/clear bottom plates using a Multidrop Combi (Thermo Fisher Scientific, Waltham, MA) dispenser. After the assay plates were incubated at 37 C and 5% CO2 for 5 h, 23 nL of compounds dissolved in DMSO, positive controls or DMSO only was transferred to the assay plate by a Pintool station (Kalypsys, San Diego, CA), followed by addition of 1ul Rosiglitazone (50 nM, final concentration in the wells). The assay plates were incubated at 37 C for 17 h, and then 1 uL of LiveBLAzerTM B/G FRET substrate was added using a Bioraptr Flying Reagent Dispenser (FRD) workstation (Beckman Coulter, Indianapolis, IN, USA). The assay plates were incubated at room temperature for 1 h and fluorescence intensity was measured by an Envision plate reader (PerkinElmer, Shelton, CT). For cell viability readout that measures cytotoxicity, 4 ul/well of CellTiter-Glo reagent was added into the assay plates using a Flying Reagent Dispenser. After 30 min incubation at room temperature, the luminescence intensity in the plates was measured using a ViewLux plate reader (PerkinElmer).
For `OC/C=C/CO`, the “activity change, negative = cytotoxicity” value is 10.7% (inactive).

As to `CC1(C)CCC[C@]2(C)[C@H]3CC(=O)O[C@]3(C)CC[C@@H]12`, the “activity change, negative = cytotoxicity” value is 2.37% (inactive).

With `CCc1cccc(CC)c1NC(=O)CN(CC(=O)O)CC(=O)O`, the “activity change, negative = cytotoxicity” value was 5.83% (inactive).

For `CCCCC(CC)COC(=O)CCCCC(=O)OCc1ccccc1` (stereo not given), the “activity change, negative = cytotoxicity” value is -12.7% (inactive).

Consider `CN(C)Cc1ccccc1O`, for which the “activity change, negative = cytotoxicity” value is 18.1% (inactive).

As for `Cc1cc(C(C)(C)C)c(O)c(C)c1Cn1c(=O)n(Cc2c(C)cc(C(C)(C)C)c(O)c2C)c(=O)n(Cc2c(C)cc(C(C)(C)C)c(O)c2C)c1=O`, the “activity change, negative = cytotoxicity” value is -27.2% (inactive).

Take `CC[N+](CC)(CC)CCOC(=O)C(C1CCCC1)C1CCCC1`: the “activity change, negative = cytotoxicity” value is 3.33% (inactive).

`C[Si](Cl)(c1ccccc1)c1ccccc1`: the “activity change, negative = cytotoxicity” value is 4.44% (inactive).

For `O=C(/C=C/c1ccc(O)c(O)c1)O[C@@H](C(=O)O)[C@@H](OC(=O)/C=C/c1ccc(O)c(O)c1)C(=O)O`, the “activity change, negative = cytotoxicity” value was 24.5% (inactive).

Consider `CC(=O)CC(=O)Nc1ccc(S(=O)(=O)O)cc1`, for which the “activity change, negative = cytotoxicity” value is 13.9% (inactive).

Turning to `OC1CCCc2ccccc21` (stereo not given), the “activity change, negative = cytotoxicity” value is -3.9% [at 81.1 µM] (inactive).

Regarding `CN(C)Cc1cc(C(C)(C)C)c(O)c(C(C)(C)C)c1`, the “activity change, negative = cytotoxicity” value is -1.08% (inactive).

For the compound `COCCOc1cc2cc(C(=O)NC3CCN(C(C)C)CC3)n(CC(=O)Nc3ccc(Cl)cn3)c2cn1`, the “activity change, negative = cytotoxicity” value is -3.76% (inactive).

For `O=C1CCc2ccc(OCCCCN3CCN(c4cccc(Cl)c4Cl)CC3)cc2N1`, the Potency is 15 µM (active).

`O=C(Oc1ccccc1)Oc1ccccc1`: the “activity change, negative = cytotoxicity” value is 14.4% (inactive).

On to `[Cl][Pt-2]([Cl])([Cl])[Cl]`, for which the “activity change, negative = cytotoxicity” value is 3.84% [at 81.1 µM] (inactive).

For `CCn1c2ccccc2c2cc([N+](=O)[O-])ccc21`, the “activity change, negative = cytotoxicity” value was -8.39% (inactive).

On to `O=c1oc2cc(O)ccc2c2oc3cc(O)ccc3c12`, for which the “activity change, negative = cytotoxicity” value is 3.55% (inactive).

Take `CCCc1ccc(OCC(=O)N2CCN(C(=O)COc3ccc(CCC)cc3OC)CC2)c(OC)c1`: the “activity change, negative = cytotoxicity” value is -15.1% (inactive).

`c1ccc(C(O[C@@H]2CCCN(CCc3ccc4c(c3)OCO4)C2)c2ccccc2)cc1`: the “activity change, negative = cytotoxicity” value is -25.7% (inactive).

`CCOC(=O)Cn1cccc1-c1nc(-c2ccc(OC)cc2)c(-c2ccc(OC)cc2)s1`: the “activity change, negative = cytotoxicity” value was -8.51% (inactive).

As to `CN1CCN(Cc2cc(-c3ccc4[nH]c(=O)oc4c3)co2)[C@@H](c2ccc(F)cc2)C1`, the “activity change, negative = cytotoxicity” value is -8.65% (inactive).

As to `CC(=O)Oc1cc2c(s1)CCN(C(C(=O)C1CC1)c1ccccc1F)C2` (stereo not given), the “activity change, negative = cytotoxicity” value is -8.27% (inactive).

In the case of `Cc1cccc(C)c1NC(=O)c1ccc(N)cc1`, the “activity change, negative = cytotoxicity” value is 0.886% (inactive).

Regarding `ClCCl`, the “activity change, negative = cytotoxicity” value is 14.7% (inactive).

In the case of `O=C1C(c2[nH]c3ccc(S(=O)(=O)O)cc3c2O)=Nc2ccc(S(=O)(=O)O)cc21`, the “activity change, negative = cytotoxicity” value is 1.32% (inactive).

Regarding `OC[C@H]1O[C@H](O[C@H]2O[C@H](CO)[C@@H](O)[C@H](O)[C@H]2O)[C@H](O)[C@@H](O)[C@@H]1O`, the “activity change, negative = cytotoxicity” value is 0.321% [at 81.1 µM] (inactive).

`CCCCC/C=C\C/C=C\CCCCCCCC(=O)O`: the “activity change, negative = cytotoxicity” value is -20.4% (inactive).

As to `CCc1oc2ccccc2c1C(=O)c1cc(I)c(O)c(I)c1`, the Potency was 13.3 µM (active).

In the case of `O=[N+]([O-])c1ccc(O)cc1C(F)(F)F`, the Potency was 38.9 µM (active).

As to `S=c1nccc[nH]1`, the “activity change, negative = cytotoxicity” value is 1.59% (inactive).

For the compound `CCC(CC)C(C)CCOC(C)=O` (stereo not given), the “activity change, negative = cytotoxicity” value was 12.6% (inactive).

As to `OC12N=C(c3ccccc3)SC1Cc1cc(Cl)ccc12` (stereo not given), the “activity change, negative = cytotoxicity” value is -2.78% (inactive).

On to `CCCCCCCCCCCC(=O)OCC(C)OC(=O)CCCCC(=O)O` (stereo not given), for which the “activity change, negative = cytotoxicity” value is 27.4% (inactive).

Take `O=C(O)c1cc(=O)c2ccccc2o1`: the “activity change, negative = cytotoxicity” value is -17.8% (inactive).

Take `NC(=S)NC(N)=S`: the “activity change, negative = cytotoxicity” value was -14.9% (inactive).

On to `C=CCn1c(=O)n(CC=C)c(=O)n(CC=C)c1=O`, for which the “activity change, negative = cytotoxicity” value is 8.51% (inactive).

`CC(C)(C)c1ccc(C(O)CCCN2CCC(C(O)(c3ccccc3)c3ccccc3)CC2)cc1` (stereo not given): the Potency was 13.3 µM (active).

For `CC(C)=CCNc1ncnc2c1ncn2[C@@H]1O[C@H](CO)[C@@H](O)[C@H]1O`, the Potency is 9.44 µM (active).

With `CCOC(=O)NNc1ccc(N(CC)CC(C)O)nn1` (stereo not given), the “activity change, negative = cytotoxicity” value is 0.494% (inactive).
